The values below come from PubChem BioAssay (NCATS).

SMILES strings stand for the structures. Results filed as inconclusive are left out. The source made the active and inactive calls. The call rests on the fitted dose curve; in most records, active means well fitted curve in the direction sought with a large enough effect; inconclusive means small, poorly fitted or top-dose-only effect, or another doubt; inactive means no such curve, though single readings can be large; an effect the other way counts as inactive or inconclusive.

Test [1] has as its target Glutathione peroxidase 1 (Homo sapiens) (UniProt P07203). Briefly: Primary qHTS Assay for Inhibitors of Recombinant Selenoprotein Glutathione Peroxidase 1 (GPX1) (AID 1845191). Further: nearly all actives have a fitted effect of over 65% in size. An outline of the steps: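 GR-coupled readout: NADPH consumption tracked by fluorescence, ex 340/em 450 nm, at t=0 and after 15 min at RT. Final mix 10 nM GPX1, 1 mM GSH, 0.5 mM CHP, 0.5 mM NADPH, 100 nM GR, 0.01% BSA, following 30 min enzyme–compound preincubation.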

The target in test [2] is Phospholipid hydroperoxide glutathione peroxidase GPX4 (Homo sapiens) (UniProt P36969). As to the kind of experiment: Primary qHTS Assay for Inhibitors of Recombinant Selenoprotein Glutathione Peroxidase 4 (GPX4) (AID 1845192). Further: nearly all actives have a fitted effect of over 65% in size. An outline of the steps:
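Steps: GPX4 plus compound, 30 min RT; add GR/GSH/NADPH master mix; start with cumene hydroperoxide; read 340/450 nm fluorescence at 0 and 15 min. Finals were 200 nM GPX4, 1 mM GSH, 0.5 mM CHP, 0.5 mM NADPH, 100 nM GR.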

Test [3] deals with Luciferin 4-monooxygenase (Photinus pyralis) (UniProt P08659). As to the kind of experiment: Primary firefly luciferase (FLuc) qHTS assay for identification of artifact compounds. (AID 1845220). Further: nearly all actives have a fitted effect of over 60% in size. An outline of the steps: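 Titrated compounds were incubated 15 min at RT, protected from light, with luciferin and ATP at 10 uM; reaction started with 10 nM FLuc, luminescence imaged at 5 min, and concentration-response fitted by Hill equation.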

The nature of test [4]: Primary fluorescence-based thiol-reactive (MSTI) qHTS assay for identification of artifact compounds. (AID 1845221). Further: nearly all actives have a fitted effect of over 65% in size. Further: potency means the concentration at half of the fitted maximal effect. An outline of the steps: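 First, 4 uM MSTI in 2% DMSO/PBS pH 7.4 was dispensed; next, compounds were added; then plates sat 1 h at room temperature without light. Finally, emission at 598 nm was recorded.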
Test [5] has as its system Nanoluciferase (engineered Oplophorus gracilirostris luciferase). Briefly: Primary Nanoluciferase (NLuc) qHTS assay for identification of artifact compounds. (AID 1845222).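 Further: NLuc secreted into diluted conditioned medium of S16 cells; series mostly up to about 54 µM.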 An outline of the steps: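 qHTS format, against NLuc in S16 cell-conditioned medium. Nano-Glo substrate 1:100 was added after 15 min at room temperature. Luminescence was taken after a further 5 min.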

The nature of test [6]: Primary redox qHTS assay for identification of artifact compounds. (AID 1845223). An outline of the steps:
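Redox-cycling detection via DTT (250 uM final) oxidation coupled to Amplex Red (25 uM)/HRP (250 mU/mL) in HBSS. 15 min preincubation plus 30 min after DTT, room temperature. Ex/Em 525/598 nm; 4-parameter Hill fit against DMSO and 10 uM DA3003.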

Sequence of Glutathione peroxidase 1 (Homo sapiens) (P07203 whole entry, looked up): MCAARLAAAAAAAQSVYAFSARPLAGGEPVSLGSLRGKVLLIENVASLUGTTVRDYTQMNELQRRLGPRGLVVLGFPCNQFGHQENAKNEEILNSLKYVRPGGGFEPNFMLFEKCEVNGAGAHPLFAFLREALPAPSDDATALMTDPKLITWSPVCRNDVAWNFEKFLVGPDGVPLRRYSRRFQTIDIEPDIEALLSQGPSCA
Sequence of Phospholipid hydroperoxide glutathione peroxidase GPX4 (Homo sapiens) (P36969 whole entry, looked up): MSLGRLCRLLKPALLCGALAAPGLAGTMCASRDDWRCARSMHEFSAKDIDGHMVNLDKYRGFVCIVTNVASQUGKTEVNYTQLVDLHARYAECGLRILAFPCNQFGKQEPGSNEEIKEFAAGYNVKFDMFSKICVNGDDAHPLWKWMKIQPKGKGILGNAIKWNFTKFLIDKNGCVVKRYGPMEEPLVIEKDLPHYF

Turning to `O=C(N[C@@H]1CCCc2c1cnn2-c1ccc(F)cc1F)c1ccccn1`, the Potency result in test [1], in test [2], in test [3], in test [4], in test [5] and in test [6] was “inactive” throughout.
As for `Cc1ccc(F)cc1S(=O)(=O)N[C@@H]1CCN(Cc2ccc(OC(C)C)cc2)C1`, the Potency result in test [1], in test [2], in test [3], in test [4], in test [5] and in test [6] was “inactive” in each case.
As to `CCCn1ncc(CN2CCCC(C(=O)c3cccc(OC(C)C)c3)C2)c1C` (centres undefined), the Potency entry in test [1], in test [2], in test [3], in test [4], in test [5] and in test [6] was “inactive” each time.
With `CC(=O)[C@H]1CC[C@H]2[C@@H]3CC=C4C[C@@H](OS(=O)(=O)O)CC[C@]4(C)[C@H]3CC[C@]12C`, the Potency entry in test [1], in test [2], in test [3], in test [4], in test [5] and in test [6] was “inactive” throughout.
Regarding `C=C1CC[C@H]2C(=C)CC[C@H]3C(=C)C(=O)O[C@@H]3[C@@H]12`, the Potency result in test [1], in test [2], in test [3], in test [4], in test [5] and in test [6] was “inactive” in each case.
Regarding `NS(=O)(=O)Nc1ncnc(OCCOc2ncc(Br)cn2)c1-c1ccc(Br)cc1`, the Potency entry in test [1], in test [2], in test [3], in test [4], in test [5] and in test [6] was “inactive” each time.
For `O=C(NC1CCC1)c1ccc(C#Cc2cccc(F)c2)nc1`, the Potency entry in test [1], in test [2], in test [3], in test [4], in test [5] and in test [6] was “inactive” in each case.
Turning to `C/C1=C\[C@@H](C)C[C@@H](C)[C@@H](Cc2cnco2)OC(=O)/C(C)=C/[C@@H](C)C[C@@H](C)[C@@H](Cc2cnco2)OC1=O`, the Potency entry in test [1], in test [2], in test [3], in test [4], in test [5] and in test [6] was “inactive” throughout.
For the molecule `Nc1nc2c(nc(Br)n2[C@@H]2O[C@@H]3COP(=O)(O)O[C@H]3[C@H]2O)c(=O)[nH]1`, the Potency entry in test [1], in test [2], in test [3], in test [4], in test [5] and in test [6] was “inactive” each time.
`CC(=O)C=C=C1C(C)(C)CC(O)CC1(C)O[C@@H]1O[C@H](CO[C@H]2OC[C@](O)(CO)[C@H]2O)[C@@H](O)[C@H](O)[C@H]1O` (some centres undefined): the Potency entry in test [1], in test [2], in test [3], in test [5] and in test [6] was “inactive” in each case. For the same molecule, the Potency in test [4] was 5.19 µM (active).
As for `CCC(C)c1ccc(NC(=O)Cn2cnc3c2c(=O)n(C)c(=O)n3C)cc1` (centres undefined), the Potency result in test [1], in test [2], in test [3], in test [4], in test [5] and in test [6] was “inactive” in each case.
In the case of `CC(C)c1ccccc1OC(=O)NCCc1ccc2ccccc2c1`, the Potency entry in test [1], in test [2], in test [3], in test [4], in test [5] and in test [6] was “inactive” each time.
Regarding `C=C(C=O)[C@]1(O)C[C@@]2(C)C(=CC1=O)C=C[C@H](OC(=O)/C=C/C=C/[C@H](C)CC)[C@@H]2C`, the Potency entry in test [1], in test [2], in test [3], in test [4], in test [5] and in test [6] was “inactive” each time.
Regarding `C=C1C(=O)O[C@@H]2C[C@@]3(C)C[C@@H](O)C[C@H](C)C3=C[C@H]12`, the Potency result in test [1], in test [2], in test [3], in test [4], in test [5] and in test [6] was “inactive” each time.
Regarding `COc1ccccc1N1CCN(CC(C(=O)NC(C)(C)C)c2ccccc2)CC1` (centres undefined), the Potency entry in test [1], in test [2], in test [3], in test [4], in test [5] and in test [6] was “inactive” each time.
In the case of `CC(C)CCCCC(=O)N[C@@H](CO)C(=O)N[C@@H](CC(C)C)C(=O)[C@@]1(CO)CO1`, the Potency result in test [1], in test [2], in test [3], in test [4], in test [5] and in test [6] was “inactive” throughout.
`O=[N+]([O-])c1cn2c(n1)OC[C@@H](OCc1ccc(-c3ccc(OC(F)(F)F)cc3)nc1)C2`: the Potency result in test [1], in test [2], in test [3], in test [4], in test [5] and in test [6] was “inactive” each time.
Regarding `CC(C)(N)c1ncc(-c2ccc(OC(F)(F)F)cc2)[nH]1`, the Potency entry in test [1], in test [2], in test [3], in test [4], in test [5] and in test [6] was “inactive” in each case.
With `CC(C)c1ccc(NC(=O)Cn2cnc3c2c(=O)n(C)c(=O)n3C)cc1`, the Potency result in test [1], in test [2], in test [3], in test [4], in test [5] and in test [6] was “inactive” in each case.
For the molecule `O=S(=O)(NCc1cccc2ccccc12)c1cc(Cl)c(Oc2cccc(N3CCNCC3)c2)s1`, the Potency entry in test [1], in test [2], in test [3], in test [4], in test [5] and in test [6] was “inactive” in each case.
Turning to `COc1ccc(CNCc2cccc3ccccc23)cc1`, the Potency entry in test [1], in test [2], in test [3], in test [4], in test [5] and in test [6] was “inactive” each time.
Regarding `CCC(CC)(NC(=O)C(C)C)C(=O)N[C@@H](CCCN=C(N)N)C(=O)NC1(C(=O)NC(c2ccc(F)cc2)c2ccc(F)cc2)CCCC1`, the Potency entry in test [1], in test [2], in test [3], in test [4], in test [5] and in test [6] was “inactive” throughout.
For the molecule `Cn1ncc2cc(-c3cnc(N)c(Cl)c3N3CCC4(CCNC4=O)CC3)ccc21`, the Potency entry in test [1], in test [2], in test [3], in test [4], in test [5] and in test [6] was “inactive” throughout.
For `CC(O)(C(=O)C1CC1(CO)COC1OC(CO)C(O)C(O)C1O)C1C(O)CC2C3CC=C4CC(O)CC(O)C4(C)C3C(O)CC21C` (centres undefined), the Potency entry in test [1], in test [2], in test [3], in test [4], in test [5] and in test [6] was “inactive” throughout.
